Bioassay records deposited in PubChem BioAssay by several laboratories.
PERK inh = inhibitors of human PERK kinase. 0.17% of 220,000 active. Q9NZJ5. inhibition, % at 5.6 µM. CHO PERK-DD fusion, SEAP luminescence translation reporter. AID 1416;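 active = inhibition above the mean inhibition of all tested compounds plus 3 SD, set separately per screening campaign, cut at about 2.9% in these data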;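 also: PERK kinase domain activated by AP20187 dimerizer at 100 nM; 0% = DMSO with dimerizer and 100% = rapamycin at 8.4 µM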
eIF4E 4G PPI = eIF4E/eIF4G interaction inhibition in translation initiation; P63073+Q04637; TR-FRET eIF4E-eIF4GI(517-606) binding, 2 h; inhibition, % at 21.7 µM; 0.37% of 220,000 active; AID 782;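 active = inhibition above about 30%, limit read from the data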;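 also: 0% = full FRET control wells and 100% = background wells lacking eIF4GI fragment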
Target sequence (P63073 whole entry, looked up, the tested form may be a part): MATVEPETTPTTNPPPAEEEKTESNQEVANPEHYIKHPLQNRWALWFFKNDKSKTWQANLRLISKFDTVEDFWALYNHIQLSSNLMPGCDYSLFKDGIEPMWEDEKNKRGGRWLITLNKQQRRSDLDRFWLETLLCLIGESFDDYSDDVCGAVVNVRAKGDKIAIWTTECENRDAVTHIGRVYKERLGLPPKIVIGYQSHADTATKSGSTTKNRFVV
Target sequence (Q04637 whole entry, looked up, the tested form may be a part): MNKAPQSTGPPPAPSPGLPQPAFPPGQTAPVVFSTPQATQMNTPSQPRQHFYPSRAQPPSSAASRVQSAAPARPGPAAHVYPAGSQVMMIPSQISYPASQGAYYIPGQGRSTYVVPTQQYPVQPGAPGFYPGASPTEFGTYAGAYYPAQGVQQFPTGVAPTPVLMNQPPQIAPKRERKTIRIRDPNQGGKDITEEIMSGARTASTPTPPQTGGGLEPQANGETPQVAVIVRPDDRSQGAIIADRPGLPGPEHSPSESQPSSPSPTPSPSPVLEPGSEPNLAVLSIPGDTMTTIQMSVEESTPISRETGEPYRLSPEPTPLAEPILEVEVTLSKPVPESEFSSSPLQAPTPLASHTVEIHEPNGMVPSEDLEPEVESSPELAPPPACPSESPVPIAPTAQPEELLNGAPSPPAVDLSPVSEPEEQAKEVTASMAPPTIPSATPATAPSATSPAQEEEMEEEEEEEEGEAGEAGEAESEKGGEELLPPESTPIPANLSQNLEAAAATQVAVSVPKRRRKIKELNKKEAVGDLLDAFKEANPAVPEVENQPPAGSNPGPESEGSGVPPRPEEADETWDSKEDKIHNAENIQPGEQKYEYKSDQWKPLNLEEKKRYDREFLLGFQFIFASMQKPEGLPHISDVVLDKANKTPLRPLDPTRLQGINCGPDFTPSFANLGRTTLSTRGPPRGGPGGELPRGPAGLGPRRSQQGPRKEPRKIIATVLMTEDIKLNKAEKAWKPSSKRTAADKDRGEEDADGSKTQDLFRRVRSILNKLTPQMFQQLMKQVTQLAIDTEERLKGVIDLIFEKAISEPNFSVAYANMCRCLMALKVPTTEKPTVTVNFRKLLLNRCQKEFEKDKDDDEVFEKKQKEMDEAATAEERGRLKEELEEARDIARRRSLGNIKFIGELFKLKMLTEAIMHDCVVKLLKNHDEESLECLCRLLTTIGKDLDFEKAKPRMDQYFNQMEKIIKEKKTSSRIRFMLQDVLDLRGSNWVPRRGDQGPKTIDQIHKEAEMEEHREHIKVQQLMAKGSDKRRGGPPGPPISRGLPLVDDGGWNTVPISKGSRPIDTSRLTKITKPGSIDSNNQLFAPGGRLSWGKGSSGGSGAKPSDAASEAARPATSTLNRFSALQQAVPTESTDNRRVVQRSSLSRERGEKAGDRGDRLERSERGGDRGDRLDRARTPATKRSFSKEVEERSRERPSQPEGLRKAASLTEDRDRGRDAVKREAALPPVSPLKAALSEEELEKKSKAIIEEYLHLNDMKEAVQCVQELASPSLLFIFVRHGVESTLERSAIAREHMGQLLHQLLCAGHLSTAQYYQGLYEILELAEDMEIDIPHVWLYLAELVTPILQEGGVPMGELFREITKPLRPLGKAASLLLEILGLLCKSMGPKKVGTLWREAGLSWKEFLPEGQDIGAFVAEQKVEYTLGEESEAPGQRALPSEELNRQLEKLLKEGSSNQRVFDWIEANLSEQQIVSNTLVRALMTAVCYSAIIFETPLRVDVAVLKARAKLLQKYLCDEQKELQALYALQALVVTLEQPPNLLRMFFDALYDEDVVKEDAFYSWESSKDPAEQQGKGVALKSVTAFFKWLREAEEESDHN
Autophagy HCS = autophagy modulation, high-content screen; calls only at 10 µM (by protocol); 0.98% of 190,000 active; MEF GFP-LC3 puncta imaging; test concentration mostly 10 µM;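 active = percentage of spot-positive cells more than 3 SD above its plate mean, without a fluorescence outlier flag or 80% toxicity; inconclusive = no clear call, values can overlap the other calls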;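 also: spot-positive cell cutoff set from DMSO-treated cells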
Insulin prom inh = TRM-6 insulin promoter activity inhibition | TRM-6 cells (human fetal islet line), insulin promoter-eGFP reporter, imaging; reporter expression induced with tamoxifen | inhibition, % at 2 µM | 0.9% of 130,000 active | AID 1273;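 active = inhibition above the mean plus 3 SD, with well images judged a real hit on visual review, cut at about 60% in these data, passing the limit was not always enough; inconclusive = inhibition over the cutoff but images rejected on review; inactive = inhibition not above the cutoff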
Insulin prom up = MIN6 insulin promoter up-regulation; MIN6 insulin promoter-GFP reporter, high-content imaging; hits give high values; z-score at 5 µM; 0.3% of 190,000 active; AID 1625;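 active = z-score above 3 at 5 µM with at least 500 cells counted in the well; inconclusive = wells under 500 cells, flagged as cytotoxic or low count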
The depositor's hits bear a star; i = inactive; u = inconclusive; x = no result given; + = active, no number; [ ] = another dose, or the depositor's remark. Only some compounds are listed: those with a hit (about 2% of all), similar ones and a draw of the others.

SMILES	PERK inh	eIF4E 4G PPI	Autophagy HCS	Insulin prom inh	Insulin prom up
Cc1cc(-c2ccc(NC(=O)[C@@H]3CCCC[C@@H]3C(=O)O)c(C)c2)ccc1NC(=O)[C@@H]1CCCC[C@@H]1C(=O)O	1	1	i	x	0.44
CCn1ncc(Br)c1C(=O)Nc1sc2c(c1C(N)=O)CCC2	0	-1	i	45	3.5*
O=C(CCc1nnc(Cc2ccc3c(c2)OCO3)o1)NCc1nc2ccccc2s1	1	-2	i	78*	x
CCc1ccc2[nH]c3nc(C)cc(C)c3c(=O)c2c1	0	10	i	81*	-0.35
COc1ccc(NC(=O)Cn2nnc(-c3ccccc3NC(=O)c3cccs3)n2)cc1	0	-15	i	-57	-0.34
Cc1ccc2nc(Cl)c(/C=N/n3c(C)nnc3C)cc2c1	1	0	i	x	0.57
CC(C)C1Nc2ccc(S(N)(=O)=O)cc2C2C=CCC21 (centres undefined)	2	-1	i	-100	-0.06
C#CCOc1nc2c(c(=O)n(C)c(=O)n2C)n1Cc1ccccc1	-1	3	x	x	-0.39
Cc1noc(C)c1CS(=O)(=O)c1ccc(Br)cc1	1	1	i	3	3.2*
CN1CCN(C(=O)c2ccc(-n3cccc3)cc2)CC1	2	6	i	0	x
CCCCSc1nnc(CSc2nc3nc(C)cc(C)n3n2)o1	-1	-11	i	-14	1
C#CCOCCOCCOCCNc1nc(N2CCN(C(=O)[C@H](CCCCN)n3cc([C@@H](N)C(C)CC)nn3)CC2)nc(N2CCN(C(=O)[C@H](CCCCN)n3cc([C@@H](N)CC(C)C)nn3)CC2)n1 (some centres undefined)	0	1	i	x	-0.76
COC1=CCC2([N+](=O)[O-])CN(CCO)CC1([N+](=O)[O-])C2 (centres undefined)	1	15	i	-23	3*
C(=N\N1CCOCC1)/c1cccs1	2	3	i	-59	0.35
Cc1cccn2cc(-c3ccc(S(=O)(=O)N4CCCCC4)cc3)nc12	0	4	+	-41	-0.82
CN1C(=O)C2(c3ccccc31)c1c(oc3ccccc3c1=O)C(=O)N2CCCO (centres undefined)	0	-3	x	x	-0.07
O=C(NCc1ccco1)c1cc([N+](=O)[O-])ccc1N1CCOCC1	0	0	i	x	0.37
COC(C[C@H](O)[C@H](C)[C@H](O)COCc1ccccc1)OC	x	79*	x	x	-0.14
COc1ccc(/C=N/N=C2/NC(=O)C(CC(=O)O)S2)cc1OS(=O)(=O)c1ccccc1 (centres undefined)	0	-2	i	x	-0.51
Cc1cc(NC(=S)N(CCCN2CCN(C)CC2)Cc2ccco2)ccc1Cl	0	-1	+	x	2.2
N#C/C(=C\c1ccc(-c2ccccc2[N+](=O)[O-])o1)C(=O)Nc1nc(-c2cccs2)cs1	1	7	i	x	0.05
COc1cccc(-c2csc(/C(C#N)=C/Nc3cc4oc5ccccc5c4cc3OC)n2)c1	1	8	i	-10	x
CN=C1c2cc3cc(OC)ccc3n2CCN1Cc1ccccc1	-2	5	+	15	-0.98
O=C(CNC(=O)c1ccccc1C(=O)O)c1ccccc1	0	-2	i	78*	-0.07
Cc1ccc(S(=O)(=O)c2cccc(S(=O)(=O)N3CCOCC3)c2)cc1S(=O)(=O)N1CCOCC1	-1	7	i	-24	0.17
SMILES	PERK inh	eIF4E 4G PPI	Autophagy HCS	Insulin prom inh	Insulin prom up
CCN(CC)CCOc1ccc2c(c1)C(=NO)c1cc(OCCN(CC)CC)ccc1-2	0	-7	+	-5	-2.5
CCc1c(C)c(C#N)c2[nH]c3ccccc3n2c1=S	1	33*	x	x	-0.05
Cc1ccc(N2CCN(c3ccc(NC(=O)CCC(=O)O)cc3)CC2)cc1	1	3	i	73*	0.3
COc1ccc(CN(C2CCCC2)S(=O)(=O)c2ccc(-n3cnnn3)cc2)cc1OC	-1	5	i	53	x
CN(C)CCCNc1cc(C(C)(C)C)nc2c(-c3ccc(Cl)cc3)cnn12	1	36*	x	x	-0.29
NC(=O)CSc1nnc(CSc2ncccn2)n1-c1ccccc1	3.0*	1	i	x	-0.06
CCN1C(=O)N[C@@H](c2ccc(Br)cc2)C(C(=O)OC)=C1C	0	-7	i	65*	-0.58
COc1cccc(/C=C/C(=O)Nc2ccc(OC)nc2)c1	0	-6	i	23	-0.14
COc1cc(C2Nc3ccccc3C(=O)N2c2ccc3c(c2)OCCO3)ccc1OCC(C)C (centres undefined)	-1	-2	i	-16	-0.65
CCOC(=O)c1cnc2c(C)cccc2c1NCc1ccco1	-2	3	i	68*	0.06
CCn1nnc(NC(=O)COc2ccc([N+](=O)[O-])cc2)n1	3.0*	3	x	x	-0.01
O=C(O)CCN1CC2([N+](=O)[O-])CC=C(OCCO)C([N+](=O)[O-])(C1)C2 (centres undefined)	2	-4	i	35	x
COc1ccccc1NC(=O)c1sc2nc(-c3ccco3)ccc2c1N	0	2	i	14	2.3
COc1ccc(-c2c(C)nn3c(N)c(C#N)cnc23)cc1OC	1	38*	i	x	-0.17
O=c1c2cccnc2[nH]c(=S)n1CCCN1CCN(c2ccccc2F)CC1	0	-1	+	x	-0.75
Cc1ccccc1NC(=O)/C=C/c1ccc([N+](=O)[O-])s1	0	-1	+	x	u
CC1CCCCN1CC(O)COCCC12CC3CC(CC(C3)C1)C2 (centres undefined)	-1	5	+	x	-0.52
O=C(Cn1nc(-c2ccccc2)ccc1=O)NCCCN1CCOCC1	0	7	x	x	0.26
CC(NC(=O)c1sc2ccccc2c1Cl)C1CCCO1 (centres undefined)	0	-5	i	-19	0.04
CC1=CC2=NC(=O)/C(=C\c3ccc(-c4cccc(Cl)c4)o3)C(=N)N2O1	1	-9	+	-33	0.26
NNC(=O)c1cccc(COc2ccc3c(c2)CCC3)c1	0	0	i	-75	0.02
CCOc1ccc(-c2nc(CN(Cc3ccccc3)C[C@@H]3CCC(=O)N3)c(C)o2)cc1	0	-1	i	x	0.79
Cc1cc(N2CCOCC2)nc(NCc2ccccc2)n1	-1	-3	i	-14	u
Cc1cccc(CC2S/C(=N/c3ccccn3)NC2=O)c1 (centres undefined)	0	-1	+	35	0.18
COc1ccc(/C=N/Nc2nccnc2Cl)cc1	1	1	i	83*	-0.05
SMILES	PERK inh	eIF4E 4G PPI	Autophagy HCS	Insulin prom inh	Insulin prom up
COC(=O)c1onc(-c2c(C)cc(C)cc2C)c1C(=O)OC	1	-2	i	x	0.23
O=C(COc1ccc(-c2ccccc2)cc1)N1CCN(S(=O)(=O)Cc2ccccc2)CC1	-1	0	i	-28	0.9
Cc1c(C(=O)Nc2ccc(Cl)cc2)c2ccccn2c1C(=O)c1ccc([N+](=O)[O-])cc1	1	-15	+	15	-0.34
CC(C)c1cc(C(=O)N2CCCC(C(=O)c3ccc4ccccc4c3)C2)on1 (centres undefined)	2.9*	3	i	x	0.23
C/C(=C\C(=O)c1ccccc1)Nc1ccc(N2CCOCC2)cc1	-1	5	i	15	-0.23
CCOC(=O)c1c(NC(=O)CN2C(=O)NC(C)(c3ccccc3)C2=O)sc(C)c1C (centres undefined)	-1	-7	+	0	-0.16
CC(C)CCNC(=O)CCc1nnc(COc2ccccc2)o1	0	0	i	33	-0.08
O=C1C(Cc2ccc(O)cc2)NC(=S)N1c1ccccc1 (centres undefined)	3.0*	5	i	20	-0.15
